Compound activity: PubChem BioAssay, The Scripps Research Institute Molecular Screening Center
TbREL1 primary: TbREL1 inhibition, primary screen; hit rate 0.49% among 89,000; inhibition, % at 9.66 µM; TbREL1 RNA ligation, FRET fluorescence;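 active = inhibition above the mean inhibition across all screened compounds plus 3 SD, cut at about 11% in these data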;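 also: 0% = plate median of test wells and 100% = NSC42067 control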
Target sequence (P86926 whole entry, looked up): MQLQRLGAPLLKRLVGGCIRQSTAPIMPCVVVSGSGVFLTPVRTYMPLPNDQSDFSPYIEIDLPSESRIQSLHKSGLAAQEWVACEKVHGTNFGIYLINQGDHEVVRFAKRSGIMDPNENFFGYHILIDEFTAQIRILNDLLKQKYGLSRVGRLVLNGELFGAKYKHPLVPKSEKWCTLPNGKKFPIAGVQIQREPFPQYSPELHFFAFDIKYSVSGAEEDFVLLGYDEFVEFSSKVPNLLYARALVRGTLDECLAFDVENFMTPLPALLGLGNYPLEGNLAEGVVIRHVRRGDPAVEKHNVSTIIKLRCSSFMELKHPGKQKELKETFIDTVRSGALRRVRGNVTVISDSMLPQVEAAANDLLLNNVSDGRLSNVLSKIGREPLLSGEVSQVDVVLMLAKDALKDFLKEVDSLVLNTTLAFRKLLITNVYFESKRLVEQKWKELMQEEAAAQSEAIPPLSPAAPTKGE
TbREL1 conf: TbREL1 inhibition, confirmation; shares compounds with TbREL1 primary; TbREL1 RNA ligation, FRET fluorescence; inhibition, % at 9.66 µM; hit rate 37% among 390; AID 1117282;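 active = mean inhibition across replicates above a set limit taken from the earlier primary screen, cut at about 11% in these data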;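 also: 0% = REL1 with substrate and DMSO and 100% = REL1 plus control inhibitor NSC42067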
* = called active by the depositor. The full list was thinned out, with hits kept by preference.

For O=[N+]([O-])c1ccccc1S(=O)(=O)N1CCN(C2CCCC2)CC1 the results were TbREL1 primary 11* and TbREL1 conf 4.
Screening CCC[C@H]1[C@@H](NCC2CCCCC2)CC[C@@]23CCCN2C(=O)CCC[C@@H]13 returned TbREL1 primary 2.
Screening CN(C(=O)[C@@H](C1CC1)[C@@H](O)c1ccc2ccccc2c1)c1ccccc1 returned TbREL1 primary -6.
For CCOC(=O)c1c(C)n(C)c2cc([N+](=O)[O-])c(O)c([N+](=O)[O-])c12 the results were TbREL1 primary 11* and TbREL1 conf 3.
Screening CCOc1ccc(C=NNC(=O)c2cc(-c3ccc(Cl)cc3)n[nH]2)cc1 returned TbREL1 primary 4.
Brc1ccc2nc(C3CCCCC3)c(CC3CCCCC3)n2c1 was read as TbREL1 primary 11* and TbREL1 conf 9.
`COc1ccc(-n2c(-c3ccccc3)nnc2-c2ccc(Cl)cc2)cc1` gave TbREL1 primary -4.
For O=C(N[C@@H](Cc1ccccc1)C(=O)NCP(=O)(O)OC(Cc1ccccc1)C(=O)O)OCc1ccccc1 (stereo partly specified) the results were TbREL1 primary 4.
`O=C(OCc1cn(Cc2ccc(F)cc2F)nn1)N1CCCC1` gave TbREL1 primary 5.
C=CCOC(=O)C1=C(C)N=c2sc(=C3C(=O)N(CC(=O)O)c4ccccc43)c(=O)n2C1c1ccc(OC)cc1 (stereo unspecified) was read as TbREL1 primary 2.
For COc1ccc(Br)c(Cn2c(C)c(C(=O)NCc3ccc(F)cc3)sc2=O)c1 the results were TbREL1 primary 0.
`C[C@H]1C2CC(OC(=O)Nc3ccc(C#N)cc3)C(C2)[C@H]2CCCCN21` (stereo partly specified) gave TbREL1 primary 1.
For CCN(CC)c1ccc(NC(=O)CSc2nc3ccccc3c(=O)n2-c2ccc(C)cc2)cc1 the results were TbREL1 primary -3.
For COC(=O)[C@]12CCCCC=C1N(Cc1ccc(OC)cc1)C(=O)[C@@H]2CC(=O)N1CCCCC1 the results were TbREL1 primary 0.
`O=C(Cn1c(=O)c2cccn2c2cccnc21)NCCCN1CCN(c2ccccc2)CC1` gave TbREL1 primary -2.
`COc1cccc(/C=C/C(=O)OCC(=O)c2ccc3c(c2)NC(=O)CO3)c1OC` gave TbREL1 primary 0.
For C[C@@H]1COc2cc(Br)ccc2S(=O)(=O)N1Cc1cn(CCC2OCCO2)nn1 the results were TbREL1 primary 0.
For O=C(NNc1cc(Cl)ccc1Cl)C1CCC1 the results were TbREL1 primary 91* and TbREL1 conf 1.
Screening COC(=O)C1=C(C)N(Cc2ccccc2C(F)(F)F)C(=NCc2ccc(OC)cc2)NC1c1ccccc1 (stereo unspecified) returned TbREL1 primary 13* and TbREL1 conf 16*.
Screening CCOC(=O)Cn1c(=NC(=O)CC)sc2c(C)cc(C)cc21 returned TbREL1 primary -1.
COc1ccc(CN(C)CC(=O)Nc2cccc(S(=O)(=O)N3CCCC3)c2)cc1F was read as TbREL1 primary -7.
`CCn1c(COc2ccc(Cl)cc2)nnc1SCC(=O)Nc1ccccc1-c1ccccc1` gave TbREL1 primary 0.
Cn1c(=O)cc(OCCCC(=O)Nc2cc(-c3cn[nH]c3)ccn2)c2ccccc21 was read as TbREL1 primary 1.
`COc1ccc(CC(=O)NC2CCCCN(Cc3ccc(Cl)cc3)C2=O)cc1OC` (stereo unspecified) gave TbREL1 primary 4.
`O=[N+]([O-])c1ccc2[nH]nc(-c3ccccc3)c2c1` gave TbREL1 primary 4.
`COC(=O)[C@@]12C[C@@H](CC(=O)NCc3cccc(C(F)(F)F)c3)C(=O)N(Cc3ccc4c(c3)OCO4)C1=CCC(C)(C)C2` gave TbREL1 primary -3.
CC(COc1ccc(C#N)cc1)CN1CCC(C(O)(c2ccccc2)c2ccccc2)CC1 (stereo unspecified) was read as TbREL1 primary 6.
For COc1cc(NC(=O)C2CCN(c3nnc(-n4cccc4)s3)CC2)cc(OC)c1 the results were TbREL1 primary -3.
For C=CCc1cccc(CNc2ccc(Br)cc2)c1O the results were TbREL1 primary -3.
For CC(C)c1cc(C(C)C)c(S(=O)(=O)N2CCCC(C(=O)N3CCN(Cc4ccccc4)CC3)C2)c(C(C)C)c1 (stereo unspecified) the results were TbREL1 primary -2.
`CC(=O)c1cnc(N(C)C)s1` gave TbREL1 primary 0.
Screening CN1CCN(c2ccc(NC(=O)c3cccs3)cc2)CC1 returned TbREL1 primary 5.
`CN(Cc1ccccc1)S(=O)(=O)c1cccc(C(=O)OCc2cccc([N+](=O)[O-])c2)c1` gave TbREL1 primary 1.
CC(=O)/C(N=Nc1ccc(C(=O)O)cc1[N+](=O)[O-])=C(\C)O was read as TbREL1 primary 12* and TbREL1 conf 8.
O=C1CC(=O)N(Cc2cccs2)C(=O)N1 was read as TbREL1 primary 4.
`NS(=O)(=O)c1ccc(NC(=O)CCC(=O)N2CCOCC2)cc1` gave TbREL1 primary 15* and TbREL1 conf 2.
For CCOc1cc(/C=N/Nc2nncc(-c3ccccc3)n2)ccc1O the results were TbREL1 primary 0.
